Reference: the supplement of paper PMC9135407
Where a name gives a salt, the structure may show the parent alone. Unmarked numbers belong to inactive results.

System: primary human hepatic stellate cells (donor 1)
Test: COL1A1 mRNA fold change vs DMSO (normalised to PSMB2); higher = more COL1A1 expression, active = hit call of the paper
Conditions: 48 h
Method: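 Secondary qRT-PCR screen in primary human HSCs (donor 1), 384-well plates, with compounds dispensed in quadruplicate and incubated for 48 h. Cells-to-CT lysates were used for multiplexed TaqMan qPCR of ACTA2 or COL1A1 with PSMB2 as reference. Fold changes versus DMSO come from a linear model (Ct_gene ~ Ct_PSMB2 + plate + chemical). A hit is defined as COL1A1 and ACTA2 FC <0.5 (FDR <0.05) with PSMB2 between 0.2 and 2.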

Going from `O=C1NC(=O)/C(=C/c2ccc(-c3ccc(F)cc3O)o2)S1` (33.3333 µM) to `CC(C)c1cc(-c2n[nH]c(=O)n2-c2ccc3c(ccn3C)c2)c(O)cc1O` [Ganetespib (STA-9090)] (33.3333 µM), the “COL1A1 mRNA fold change” value rises from 0.115 to 1.04.

First: Cc1ccc(S(=O)(=O)/C=C/C#N)cc1 (33.3333 µM)
Second: NS(=O)(=O)C#Cc1ccccc1 [Pifithrin->m] (33.3333 µM)
The “COL1A1 mRNA fold change” value of the first is higher: 0.394 for the first, 0.18 for the second.

Compared with `CCC/C=C\C=C/C(=O)N[C@@H](CC(N)=O)C(=O)NC(CC(N)=O)C(=O)N[C@@H](C(=O)N[C@H](CCCN)C(=O)N[C@@H](C(=O)N[C@@H](C(=O)N[C@@H](C(=O)N[C@H](C(=O)N[C@@H](Cc1ccccc1)C(=O)N[C@H](CCCN)C(=O)NC(C(=O)N[C@H](C(=O)NC(C(=O)NCC(=O)N[C@@H](CC(C)C)C(=O)N[C@H](C)C(=O)NC(C(=O)O)C1CCC(O)C(Cl)C1)C1CCC(O)CC1)[C@H](C)O)C1CCC(O)CC1)[C@H](C)O)C1CCC(O)CC1)C1CCC(O)CC1)[C@H](C)O)C1CCC(O)CC1` (stereo partly specified) (33.3333 µM), `Cn1cc(CNCC2CCN(c3ncc(C(=O)NO)cn3)CC2)c2ccccc21` [Quisinostat] (33.3333 µM) is lower in “COL1A1 mRNA fold change” value: 1.59 for the first, 0.00578 for the second.

First: CS(=O)(=O)CCNCc1ccc(-c2ccc3ncnc(Nc4ccc(OCc5cccc(F)c5)c(Cl)c4)c3c2)o1 (6.66667 µM)
Second: COc1ccccc1OCCNCC(O)COc1cccc2[nH]c3ccccc3c12 (stereo unspecified) [Carvedilol] (33.3333 µM)
The “COL1A1 mRNA fold change” value of the first is higher: 1.41 for the first, 0.294 for the second.

For `C[C@@H]1CN(CCCn2c3ccccc3c3ccccc32)C[C@H](C)N1` [Rimcazole dihydrochloride] (33.3333 µM), the “COL1A1 mRNA fold change” value was 0.14.

In the case of `CN1CCC(=C2c3ccccc3C=Cc3ccccc32)CC1` [Cyproheptadine] (33.3333 µM), the “COL1A1 mRNA fold change” value is reported as 0.078 (active).
With `CCN(CC)CCCCNc1ncc2cc(-c3c(Cl)cccc3Cl)c(NC(=O)NC(C)(C)C)nc2n1` (33.3333 µM) the “COL1A1 mRNA fold change” value was 0.425 (active).
